RE007 growth inh – less growth of the S. pombe RE007 Vpr strain; actives 0.21% (n = 360,000); S. pombe RE007 Vpr strain, BacTiter-Glo ATP luminescence, 24 h; Potency, µM (top dose mostly 92.2 µM), without a hit: top-dose activity change, negative = less growth, usual class: inhibitors; AID 651644; active = well fitted falling curve with a large enough effect; inconclusive = small, poorly fitted or top-dose-only effect; inactive = no such curve, though single readings can be large or run the other way; note: nearly all actives have a fitted effect of over 50% in size
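Fission yeast RE007 carrying one integrated HIV-1 vpr copy, seeded at OD 0.01 in PMG+AL medium with 23 nL pinned compound. Grown 24 h at 30 degrees; viability read by BacTiter-Glo luminescence after 5 min.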
LmPK inhibitor – inhibitors of Leishmania mexicana pyruvate kinase. purified LmPK, Kinase-Glo ATP luminescence, 1 h. Potency, µM (highest dose often 57.5 µM), without a hit: at the highest dose activity change, negative = inhibition, actives largely listed as inhibitors. actives 0.37% (n = 290,000)
Target sequence (Q27686 whole entry, looked up): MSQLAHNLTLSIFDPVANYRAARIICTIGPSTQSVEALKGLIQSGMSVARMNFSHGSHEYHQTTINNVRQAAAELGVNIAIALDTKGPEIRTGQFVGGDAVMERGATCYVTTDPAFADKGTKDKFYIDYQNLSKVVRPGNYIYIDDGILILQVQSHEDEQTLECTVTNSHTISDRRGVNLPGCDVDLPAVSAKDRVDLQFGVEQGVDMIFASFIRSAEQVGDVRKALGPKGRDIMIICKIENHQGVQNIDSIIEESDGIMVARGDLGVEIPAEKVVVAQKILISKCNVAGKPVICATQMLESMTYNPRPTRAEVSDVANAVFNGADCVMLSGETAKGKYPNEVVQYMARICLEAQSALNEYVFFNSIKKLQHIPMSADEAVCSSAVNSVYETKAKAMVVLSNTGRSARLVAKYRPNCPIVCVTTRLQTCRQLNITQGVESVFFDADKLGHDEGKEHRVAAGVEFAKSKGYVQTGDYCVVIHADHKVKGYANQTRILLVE
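Screened at intermediate enzyme activity to detect both inhibitors and activators: LmPK at 0.1 nM, with a 0.5 nM enzyme column as activation reference. PEP 0.5 mM, ADP 0.1 mM; ATP detected by luminescence after 1 h.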
TbPYK inhibitor – T. brucei pyruvate kinase inhibition; Q57TT1; TbPYK enzyme, Kinase-Glo Plus ATP luminescence, 45 min; Potency, µM (top dose mostly 76.8 µM), without a hit: at the top dose activity, negative = inhibition, actives largely listed as inhibitors; actives 0.12% (n = 410,000); AID 624173; note: nearly all actives have a fitted effect of over 50% in size
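Activity of T. brucei pyruvate kinase was followed by Kinase-Glo Plus luminescence after the enzyme reacted 45 min at room temperature with 130 uM ADP (final) and substrate. Test compounds were added before ADP at multiple concentrations.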
AMA1-RON2 inh – inhibitors of Plasmodium falciparum AMA1-RON2 interaction; AlphaScreen AMA1-biotinylated RON2 peptide binding; Potency, µM (top dose mostly 58.2 µM), inactives show at the highest dose activity change, negative = inhibition, actives largely listed as inhibitors; actives 0.2% (n = 360,000); AID 720542;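 note: 0% = vehicle wells and -100% = peptide control; nearly all actives have a fitted effect of over 45% in size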
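AMA1 (3D7) with his tag at 25 nM final met compounds first, then biotinylated RON2 peptide at 25 nM; detection used donor plus acceptor beads, 10 µg/mL apiece, read by AlphaScreen after 30 min at room temperature.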
Sm TGR block – S. mansoni TGR enzyme inhibition; Q962Y6; purified TGR, DTNB reduction, TNB absorbance 405 nm; Potency, µM (series often up to 114 µM), for the others: at the top dose activity change, negative = inhibition, most hits filed as inhibitors; actives 3% (n = 360,000); AID 485364; note: nearly all actives have a fitted effect of over 60% in size
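TGR 20 nM + NADPH 100 uM (dispensed conc.), cpd preinc 15 min RT; start with NADPH (500 uM addition) then DTNB (15 mM addition). Kinetic TNB absorbance, 405 nm filter. Four-parameter Hill fit across titration.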
* marks the source's active call; other numbers are inactive results; ? = inconclusive; · = no result given; [ ] = dose if it differs, or a comment. Hits are enriched below; roughly 3.2% of the tested compounds scored in any of these assays. Unless noted, calls come from the whole dose curve; as a rule, active = well fitted curve in the direction sought with a large enough effect; inconclusive = small, poorly fitted or top-dose-only effect, or another doubt; inactive = no such curve, though single readings can be large; an effect the other way counts as inactive or inconclusive. Unless noted, % is set by controls: 0 for no effect and ±100 for the full control effect; potency is the fitted concentration of half-maximal effect.

SMILES	RE007 growth inh	LmPK inhibitor	TbPYK inhibitor	AMA1-RON2 inh	Sm TGR block
N#CC1C(=O)c2ccccc2C1c1ccccc1 (stereo not drawn)	8.9µM*	·	-25%	-27%	·
CC(=O)N1CCc2c(sc3c2c(=O)n(-c2ccccc2)c(=O)n3Cc2cccc(C(F)(F)F)c2)C1	·	·	4%	·	1%
Cc1ccc(NC(=O)c2cc(CN3CCOCC3)on2)cc1Cl	·	·	5%	·	-9%
COc1ccc(CCn2c(-c3ccc(C(C)(C)C)cc3)n[nH]c2=S)cc1OC	2%	0%	14µM*	47%	-1%
Cc1ccccc1NC(=O)c1cc2ccccn2n1	-20%	13µM*	11%	6%	-6%
COc1ccc(C(=O)N(Cc2sccc2C)C2CCS(=O)(=O)C2)cc1Cl (stereo not drawn)	·	·	1%	·	12%
Cc1ccc(-c2nnc(SCc3ccc(C#N)cc3)n2Cc2ccco2)cc1	2%	-13%	?	-12%	-3%
COc1ccc(OC)c(NC(=O)CCc2c(C)nn(-c3ccc(N4CCCC4)nn3)c2C)c1	·	·	-4%	·	-4%
COc1ccc(N(C(=O)c2ccncc2)S(=O)(=O)c2cccc([N+](=O)[O-])c2)cc1	-17%	0%	5%	-2%	32µM*
Cc1ccc(C(=O)NC(=S)Nc2ccc(S(=O)(=O)N3CCN(C)CC3)cc2)cc1	5%	4%	-14%	12%	28µM*
CSCC[C@H](NC(=O)[C@@H](Cc1ccc(O[S+](=O)([O-])O)cc1)NC(=O)[C@H](N)CC(=O)O)C(=O)NCC(=O)N[C@@H](Cc1c[nH]c2ccccc12)C(=O)N[C@H](CCSC)C(=O)N[C@H](CC(=O)O)C(=O)N[C@@H](Cc1ccccc1)C(N)=O	·	·	-6%	·	·
Cc1ccc(NC(=O)c2cnn3c(C(F)F)cc(-c4ccccc4)nc23)cc1F	·	·	0%	·	-4%
CC(=O)Nc1ccc(S(=O)(=O)N(Cc2ccco2)CC2CCCO2)cc1 (stereo not drawn)	30%	-4%	3%	0%	25µM*
Cc1cc(C)c2c(-n3cccc3)c(C(=O)NCCc3ccccc3)sc2n1	·	·	-6%	·	2%
CC(C)N1C(=S)N(Cc2ccco2)C(=O)C1CC(=O)Nc1ccccc1 (stereo not drawn)	?	17%	3%	-11%	40µM*
O=C(N/N=C/C(Br)=C\c1ccccc1)c1cccs1	-10%	-8%	4%	-6%	-18%
O=C(COC(=O)C1CC(=O)N(Cc2ccco2)C1)c1ccc(OC(=O)c2ccco2)cc1 (stereo not drawn)	6%	4%	-6%	-9%	11µM*
Cn1c2ccccc2c(=O)c2cc(C#Cc3ccccn3)ccc21	0%	-9%	-3%	49%	20µM*
Cc1ccc(/C=[N+](\[O-])c2ccc(N(C)C)cc2)c2nsnc12	4µM*	-2%	-20%	25µM*	28µM*
N#Cc1c(N)oc(-c2ccccc2)c1-c1ccccc1	-14%	2%	0%	-1%	4%
CS(=O)(=O)NCCSCc1ccco1	4%	12%	-4%	-4%	20µM*
Cc1cc(/C=C2\C(=O)NC(=O)N(c3ccc(Cl)cc3)C2=O)c(C)n1-c1cccc(C(=O)O)c1	8%	7%	-7%	-5%	7.1µM*
COc1ccc(N2C(=O)NC(=O)/C(=C/c3ccc([N+](=O)[O-])s3)C2=O)cc1	?	-2%	13µM*	-5%	7.1µM*
COC(=O)CCCNC(=O)CC1C(=O)NCCN1Cc1ccoc1 (stereo not drawn)	-5%	0%	2%	-2%	45µM*
COc1cc(SC#N)ccc1N=Cc1c(C)[nH]n(-c2ccc(C)cc2C)c1=O	15%	1%	-11%	-13%	6%
SMILES	RE007 growth inh	LmPK inhibitor	TbPYK inhibitor	AMA1-RON2 inh	Sm TGR block
Cc1cc(Cl)ccc1NC(=O)CN1C(=O)COc2ccc(S(=O)(=O)Nc3ccccc3)cc21	·	·	6%	·	6%
CN(C)CC/C=C1/c2ccccc2Sc2c(O)cc(Cl)cc21	8%	-6%	-7%	-18%	-23%
CCn1c(=O)n(-c2ccc3c(c2)OCO3)c2nc(-c3cc(OC)ccc3OC)nc(C(N)=O)c21	·	·	2%	·	6%
OC(C#Cc1ccccn1)c1cccs1 (stereo not drawn)	-32%	-15%	3%	-8%	1.4µM*
O=C1/C(=C/c2ccncc2)CCC/C1=C\c1ccncc1	?	-6%	-14%	-12%	11µM*
Cc1oc(/C=N/NS(=O)(=O)c2ccccc2)cc1Br	-8%	-1%	-11%	1%	0.11µM*
COCCn1c(C)cc(C(=O)COC(=O)c2ccc([N+](=O)[O-])o2)c1C	-3%	-1%	2%	-21%	35µM*
Cn1ccnc1Sc1cc(NCCCO)c([N+](=O)[O-])c2nonc12	-1%	-11%	?	-8%	0.71µM*
Brc1ccc(C2=CC(c3cccs3)n3ncnc3N2)cc1 (stereo not drawn)	-23%	2%	-14%	-11%	22µM*
Cc1ccc(Cl)cc1NC1=C/C(=N\S(=O)(=O)c2cccs2)c2ccccc2C1=O	-18%	?	-9%	4.5µM*	-17%
CCN(CC)c1nn2c(=O)c(C(=O)NCCc3cccc(C)c3)cnc2s1	·	·	-10%	·	1%
CCOC(=O)N1CCC(NC(=O)CSCc2nc(-c3ccc(OCC)cc3)oc2C)CC1	9%	1%	6%	13%	-35%
CC1=CC(=Nc2c(C)n(C)n(-c3ccccc3)c2=O)C=CC1=O	·	?	·	·	2.8µM*
CCCCSc1ncnc2c1c(-c1ccccc1)cn2-c1cccc(F)c1	·	·	1%	·	-1%
C#CCOCCOCCOCCNc1nc(N2CCN(C(=O)[C@H]([C@@H](C)CC)n3cc([C@@H](N)CO)nn3)CC2)nc(N2CCN(C(=O)[C@H]([C@@H](C)CC)n3cc([C@@H](N)CO)nn3)CC2)n1	·	1%	·	·	0%
C=CCN1c2ccccc2[C@]23C[C@@H](C(=O)OC)N(S(=O)(=O)c4cccs4)C2=NC(C(=O)OC)=C(C(=O)OC)[C@H]13	·	2%[11.5 µM]	·	·	·
CCCCC/C=C\C/C=C\C/C=C\C/C=C\CCCC(=O)O	·	·	·	·	18µM*
CCCn1cc(S(=O)(=O)c2cccc(Cl)c2)c(=O)c2cc(F)c(N3CCOCC3)cc21	·	·	4%	·	20%
Cc1cc(C)c(NC(=O)CCn2c(=O)c3cccn3c3cccnc32)c(C)c1	·	·	-3%	·	0%
Oc1ccc(C(c2nnnn2C2CCCC2)N2CCc3ccccc3C2)cc1 (stereo not drawn)	-9%	2%	-3%	-12%	3.2µM*
Cc1ccccc1-c1oc(C)c(C)[n+]1[O-]	-1%	-1%	4%	-12%	25µM*
O=[N+]([O-])c1ccccc1S(=O)(=O)NCCSCc1ccco1	21%	·	-7%	-12%	25µM*
Cc1ccc2cc(CN(C(=O)c3ccco3)c3ccccc3)c(=O)[nH]c2c1	0%	-1%	2%	-11%	32µM*
OC(C#CCCN1CCCCC1)(c1ccccc1)c1ccccc1	-13%	3%	7%	-9%	-18%
COc1cc(CN2CCCCCC2)c([N+](=O)[O-])cc1OC	2%	1%	6%	-5%	-2%
Cc1ccccc1NC(=O)CSc1nc(-c2ccco2)nc2cc(=O)[nH]n12	·	·	-4%	·	40µM*
NS(=O)(=O)c1ccc(-c2ccc(C=NC3CCS(=O)(=O)C3)o2)cc1 (stereo not drawn)	10%	1%	-1%	-1%	71µM*

Bioassay records from PubChem.
